According to publication PMC7862700, “An all-to-all approach to the identification of sequence-specific readers for epigenetic DNA modifications on cytosine”:

Tests used:
Assay in all cases: DAPPL (digital affinity profiling via proximity ligation, sequencing); 10 mM Tris-HCl pH 7.5, 50 mM NaCl, 1 mM DTT, 4% glycerol, room temperature, 30 min; GST-TFs on glutathione beads, 16-mer random dsDNA library, 0.1% formaldehyde crosslink after washing; high values mean tight binding
Details in all cases: protein: recombinant; tags: N-terminal GST; dsDNA, one strand shown
ERF = target: T1, ERF (Homo sapiens, UniProt P50548 1-548)
T1 sequence: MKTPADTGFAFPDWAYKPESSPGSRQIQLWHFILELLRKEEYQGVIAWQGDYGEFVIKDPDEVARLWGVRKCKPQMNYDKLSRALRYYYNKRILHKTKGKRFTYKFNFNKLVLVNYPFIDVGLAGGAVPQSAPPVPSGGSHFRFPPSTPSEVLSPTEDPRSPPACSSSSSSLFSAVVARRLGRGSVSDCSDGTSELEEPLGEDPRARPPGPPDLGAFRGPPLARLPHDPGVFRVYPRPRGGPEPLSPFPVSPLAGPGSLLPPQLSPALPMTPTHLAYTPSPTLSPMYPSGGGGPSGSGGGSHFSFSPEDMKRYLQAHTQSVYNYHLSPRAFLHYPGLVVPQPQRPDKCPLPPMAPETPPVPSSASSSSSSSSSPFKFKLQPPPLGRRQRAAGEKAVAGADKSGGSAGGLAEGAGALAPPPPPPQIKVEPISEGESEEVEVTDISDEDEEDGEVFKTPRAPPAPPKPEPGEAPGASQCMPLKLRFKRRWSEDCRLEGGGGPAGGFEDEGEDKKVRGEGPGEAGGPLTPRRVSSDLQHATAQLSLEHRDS
How it was run: (§1)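 Beads coated with glutathione captured GST-fused human transcription factors that had been expressed in yeast, and the factors were then given DNA barcodes and pooled with a tag-only sample. The pools were incubated with 200 nmole of a random double-stranded 16-mer DNA library in Tris/NaCl/DTT/glycerol buffer for 30 min at room temperature, washed, crosslinked with 0.1% formaldehyde and proximity-ligated with BsaI/T4 ligase at 37 °C for 1 h. PCR amplification and Illumina NextSeq500 sequencing came last. Binding signal is each hexamer's read frequency for a factor divided by its frequency for the tag-only sample.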

ETV3L = target: T2, ETV3L (Homo sapiens, UniProt Q6ZN32 1-361)
T2 sequence: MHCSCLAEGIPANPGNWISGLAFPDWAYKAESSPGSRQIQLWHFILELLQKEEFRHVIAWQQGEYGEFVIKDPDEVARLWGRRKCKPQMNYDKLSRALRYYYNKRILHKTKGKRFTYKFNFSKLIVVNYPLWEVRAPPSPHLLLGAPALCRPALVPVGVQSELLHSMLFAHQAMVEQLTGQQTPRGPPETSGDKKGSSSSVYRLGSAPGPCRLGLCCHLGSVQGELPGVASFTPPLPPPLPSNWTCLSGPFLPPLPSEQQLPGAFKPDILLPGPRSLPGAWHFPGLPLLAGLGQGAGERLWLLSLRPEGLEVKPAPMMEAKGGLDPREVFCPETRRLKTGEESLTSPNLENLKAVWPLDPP
How it was run: as §1

ETS2 = target: T3, ETS2 (Homo sapiens, UniProt P15036 1-469)
T3 sequence: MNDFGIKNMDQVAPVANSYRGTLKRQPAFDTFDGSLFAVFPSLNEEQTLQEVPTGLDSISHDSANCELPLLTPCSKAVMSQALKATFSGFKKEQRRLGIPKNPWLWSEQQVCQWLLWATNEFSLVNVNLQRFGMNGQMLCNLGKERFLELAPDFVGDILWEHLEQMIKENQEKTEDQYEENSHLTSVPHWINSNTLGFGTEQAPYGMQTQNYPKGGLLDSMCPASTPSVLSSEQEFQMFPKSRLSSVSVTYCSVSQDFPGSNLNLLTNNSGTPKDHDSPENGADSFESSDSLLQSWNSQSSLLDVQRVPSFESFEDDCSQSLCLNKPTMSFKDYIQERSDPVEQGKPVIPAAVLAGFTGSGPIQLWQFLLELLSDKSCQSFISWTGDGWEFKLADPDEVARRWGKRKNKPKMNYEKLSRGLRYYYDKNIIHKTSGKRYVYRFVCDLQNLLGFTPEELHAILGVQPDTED
How it was run: as §1

SPDEF = target: T4, SPDEF (Homo sapiens, UniProt O95238 1-335)
T4 sequence: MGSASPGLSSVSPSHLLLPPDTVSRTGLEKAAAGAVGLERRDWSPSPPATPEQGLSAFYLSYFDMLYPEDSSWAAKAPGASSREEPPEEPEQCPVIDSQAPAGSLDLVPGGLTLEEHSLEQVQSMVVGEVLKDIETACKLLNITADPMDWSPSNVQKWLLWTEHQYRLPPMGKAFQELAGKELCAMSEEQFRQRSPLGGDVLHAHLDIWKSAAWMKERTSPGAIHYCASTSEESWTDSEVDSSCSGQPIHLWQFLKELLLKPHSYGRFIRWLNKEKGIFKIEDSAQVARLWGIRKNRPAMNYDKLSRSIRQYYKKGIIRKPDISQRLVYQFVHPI
How it was run: as §1

ETV7 = target: T5, ETV7 (Homo sapiens, UniProt Q9Y603 1-341)
T5 sequence: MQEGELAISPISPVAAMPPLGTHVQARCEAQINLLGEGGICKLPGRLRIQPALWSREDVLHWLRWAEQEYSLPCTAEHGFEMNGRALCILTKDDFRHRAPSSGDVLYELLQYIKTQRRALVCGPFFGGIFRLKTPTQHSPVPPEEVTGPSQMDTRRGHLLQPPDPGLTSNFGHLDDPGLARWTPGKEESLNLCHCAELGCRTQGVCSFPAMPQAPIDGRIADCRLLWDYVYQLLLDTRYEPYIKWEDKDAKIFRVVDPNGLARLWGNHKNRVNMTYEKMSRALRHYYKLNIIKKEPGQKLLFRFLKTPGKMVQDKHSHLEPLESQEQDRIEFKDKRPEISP
How it was run: as §1

ELF5 = target: T6, ELF5 (Homo sapiens, UniProt Q9UKW6-2 1-255)
T6 sequence: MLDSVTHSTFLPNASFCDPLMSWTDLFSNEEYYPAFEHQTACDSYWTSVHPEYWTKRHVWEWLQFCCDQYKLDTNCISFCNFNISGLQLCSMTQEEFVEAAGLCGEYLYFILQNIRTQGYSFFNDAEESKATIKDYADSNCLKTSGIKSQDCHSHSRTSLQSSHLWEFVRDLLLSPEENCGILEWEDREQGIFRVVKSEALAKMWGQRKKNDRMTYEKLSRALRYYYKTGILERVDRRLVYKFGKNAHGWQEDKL
How it was run: as §1

ETV3 = target: T7, ETV3 (Homo sapiens, UniProt P41162-2 1-143)
T7 sequence: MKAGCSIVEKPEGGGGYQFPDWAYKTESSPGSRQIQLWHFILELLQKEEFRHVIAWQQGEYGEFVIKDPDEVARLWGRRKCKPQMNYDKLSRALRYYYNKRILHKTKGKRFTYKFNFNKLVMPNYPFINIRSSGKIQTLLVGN
How it was run: as §1

ETV6 = ETV6 (Homo sapiens, UniProt P41212 1-452)
How it was run: as §1

ETV6, sequence (P41212 whole entry): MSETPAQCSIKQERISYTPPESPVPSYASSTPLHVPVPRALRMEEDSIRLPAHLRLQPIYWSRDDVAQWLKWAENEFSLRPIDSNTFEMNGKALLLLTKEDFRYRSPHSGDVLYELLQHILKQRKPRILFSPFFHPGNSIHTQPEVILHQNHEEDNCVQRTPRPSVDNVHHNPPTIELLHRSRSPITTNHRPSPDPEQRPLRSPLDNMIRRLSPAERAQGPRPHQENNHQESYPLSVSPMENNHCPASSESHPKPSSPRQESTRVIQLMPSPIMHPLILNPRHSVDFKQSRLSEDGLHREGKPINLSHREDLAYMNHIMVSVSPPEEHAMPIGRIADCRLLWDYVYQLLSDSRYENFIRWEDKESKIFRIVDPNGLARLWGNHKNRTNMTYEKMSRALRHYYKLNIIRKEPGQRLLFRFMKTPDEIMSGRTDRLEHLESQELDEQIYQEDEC

Sequence	binding signal (ERF)	binding signal (ETV3L)	binding signal (ETS2)	binding signal (SPDEF)	binding signal (ETV7)	binding signal (ELF5)	binding signal (ETV3)	binding signal (ETV6)
TTCTAC	1.7 fold enrichment (6-mer frequency, TF over GST control)	1.51 fold enrichment (6-mer frequency, TF over GST control)	1.62 fold enrichment (6-mer frequency, TF over GST control)	1.5 fold enrichment (6-mer frequency, TF over GST control)	1.54 fold enrichment (6-mer frequency, TF over GST control)	1.54 fold enrichment (6-mer frequency, TF over GST control)	1.41 fold enrichment (6-mer frequency, TF over GST control)	1.49 fold enrichment (6-mer frequency, TF over GST control)
GCTCTC	1.42 fold enrichment (6-mer frequency, TF over GST control)	1.52 fold enrichment (6-mer frequency, TF over GST control)	1.51 fold enrichment (6-mer frequency, TF over GST control)	1.12 fold enrichment (6-mer frequency, TF over GST control)	1.25 fold enrichment (6-mer frequency, TF over GST control)	1.2 fold enrichment (6-mer frequency, TF over GST control)	1.48 fold enrichment (6-mer frequency, TF over GST control)	1.43 fold enrichment (6-mer frequency, TF over GST control)
ATTATT	1.11 fold enrichment (6-mer frequency, TF over GST control)	1.17 fold enrichment (6-mer frequency, TF over GST control)	1.16 fold enrichment (6-mer frequency, TF over GST control)	1.11 fold enrichment (6-mer frequency, TF over GST control)	1.25 fold enrichment (6-mer frequency, TF over GST control)	1.15 fold enrichment (6-mer frequency, TF over GST control)	1.18 fold enrichment (6-mer frequency, TF over GST control)	1.13 fold enrichment (6-mer frequency, TF over GST control)
CTAGGT	1.03 fold enrichment (6-mer frequency, TF over GST control)	1.16 fold enrichment (6-mer frequency, TF over GST control)	1.11 fold enrichment (6-mer frequency, TF over GST control)	1.17 fold enrichment (6-mer frequency, TF over GST control)	1.1 fold enrichment (6-mer frequency, TF over GST control)	1.01 fold enrichment (6-mer frequency, TF over GST control)	1.14 fold enrichment (6-mer frequency, TF over GST control)	1.11 fold enrichment (6-mer frequency, TF over GST control)
TCCTGT	1.6 fold enrichment (6-mer frequency, TF over GST control)	1.88 fold enrichment (6-mer frequency, TF over GST control)	1.84 fold enrichment (6-mer frequency, TF over GST control)	2.32 fold enrichment (6-mer frequency, TF over GST control)	1.89 fold enrichment (6-mer frequency, TF over GST control)	2.35 fold enrichment (6-mer frequency, TF over GST control)	1.89 fold enrichment (6-mer frequency, TF over GST control)	1.84 fold enrichment (6-mer frequency, TF over GST control)
CCCTAT	1.22 fold enrichment (6-mer frequency, TF over GST control)	1.44 fold enrichment (6-mer frequency, TF over GST control)	1.34 fold enrichment (6-mer frequency, TF over GST control)	1.31 fold enrichment (6-mer frequency, TF over GST control)	1.3 fold enrichment (6-mer frequency, TF over GST control)	1.43 fold enrichment (6-mer frequency, TF over GST control)	1.34 fold enrichment (6-mer frequency, TF over GST control)	1.28 fold enrichment (6-mer frequency, TF over GST control)
ATTCGA	1.29 fold enrichment (6-mer frequency, TF over GST control)	1.47 fold enrichment (6-mer frequency, TF over GST control)	1.31 fold enrichment (6-mer frequency, TF over GST control)	1.28 fold enrichment (6-mer frequency, TF over GST control)	1.28 fold enrichment (6-mer frequency, TF over GST control)	1.24 fold enrichment (6-mer frequency, TF over GST control)	1.22 fold enrichment (6-mer frequency, TF over GST control)	1.23 fold enrichment (6-mer frequency, TF over GST control)
CTGATT	1.21 fold enrichment (6-mer frequency, TF over GST control)	1.26 fold enrichment (6-mer frequency, TF over GST control)	1.26 fold enrichment (6-mer frequency, TF over GST control)	1.21 fold enrichment (6-mer frequency, TF over GST control)	1.24 fold enrichment (6-mer frequency, TF over GST control)	1.19 fold enrichment (6-mer frequency, TF over GST control)	1.17 fold enrichment (6-mer frequency, TF over GST control)	1.17 fold enrichment (6-mer frequency, TF over GST control)
